Experiment [1] in a line: resazurin metabolic signal in HepG2 cells – cell-based, resazurin fluorescence, 24 h, PK04 Diversity Set, profiling panel (AID 1172). The following applies: HepG2 viability, higher = more signal.
Experiment [2] in a line: budding yeast growth changes without added modifier – OD600, strain BY4716, 24 h, basal condition, primary screen (AID 1173). The settings on record: S. cerevisiae BY4716 growth, OD600, 24 h; higher = more signal, called active from +8 up or from −8 down unless noted.
Experiment [3] is described as follows: viability profiling in MM1S myeloma cells – cell-based, resazurin fluorescence, basal, 24 h, PK04 Diversity Set, profiling panel (AID 1174).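 Further: MM1S multiple myeloma cell line.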 The settings on record: higher = more signal, called active from +8 up or from −8 down unless noted.
Experiment [4] addresses Dihydroorotate dehydrogenase (quinone), mitochondrial (Plasmodium falciparum (isolate 3D7)) (UniProt Q08210). Briefly: inhibition of P. falciparum DHODH – biochemical, C-terminal His tag, absorbance 600 nm, primary screen (AID 1175).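 Further: recombinant parasite enzyme with a five histidine tag at its C terminus.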 The settings on record: PfDHODH enzyme, DCIP absorbance 600 nm; higher = more signal, called active from +8 up or from −8 down unless noted.
Experiment [5] is described as follows: inhibition of PAO1 biofilm formation – strain PAO1, LB-PBS medium, absorbance 600 nm, primary screen (AID 1176). The settings on record: P. aeruginosa PAO1 growth/biofilm, A600, 12 h; higher = more signal.
A short description of experiment [6]: growth modulation of vineyard yeast isolate – strain RM11-1a, OD600, basal, 24 h, primary screen (AID 1177).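 Further: cultures grown under basal conditions with no added stressor.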 The following applies: S. cerevisiae RM11-1a growth, OD600, 24 h; higher = more signal, called active from +8 up or from −8 down unless noted.
Experiment [7] can be described thus: growth of efflux-deficient E. coli DRC39 – strain DRC39, OD650, 24 h, E. coli filamentation inducers, primary screen (AID 1178).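 Further: growth measured as culture turbidity by optical density at 650 nm.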 The following applies: E. coli DRC39 acrAB; higher = more signal, called active from +8 up or from −8 down unless noted.
A short description of experiment [8]: growth of efflux-deficient E. coli DRC39 – strain DRC39, OD650, 48 h, E. coli filamentation inducers, primary screen (AID 1179).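 Further: screen aims at cell division blockers that make cells filament.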 The settings on record: E. coli DRC39 delta-acrAB growth, higher = more signal, called active from +8 up or from −8 down unless noted.
Experiment [9] can be described thus: viability profiling in RPMI8226 myeloma cells – cell-based, resazurin fluorescence, basal, 24 h, PK04 Diversity Set, profiling panel (AID 1180).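 Further: RPMI8826 multiple myeloma cell line at 5000 cells per well.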 The settings on record: higher = more signal; RPMI8226 viability, resazurin fluorescence, 24 h unless noted.
Experiment [10] concerns the target E3 ubiquitin-protein ligase XIAP (Homo sapiens) (UniProt P98170). Briefly: small molecules binding XIAP protein – biophysical, small-molecule microarray, fluorescence 635 nm, primary screen (AID 1181).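 Further: score merges 667 nm emission and signal to noise over triplicate slides.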 The following applies: higher = more signal.
Experiment [11] has as its system XIP peptide (Xip251-270) binding. Briefly: XIP fragment 251-270 binding compounds – biochemical, small-molecule microarray, fluorescence 635/667 nm, 0.1 µg/mL protein, primary screen (AID 1182). The following applies: fluorescent protein binding, 635 nm; higher = more signal, called active from +8 up or from −8 down unless noted.
In experiment [12] the test system is XIP peptide (Xip251-270). Briefly: compounds binding XIP fragment 251-270 – biochemical, small-molecule microarray, fluorescence 635/667 nm, 0.5 µg/mL protein, primary screen (AID 1183). The settings on record: fluorescence 635 nm, higher = more signal.
Experiment [13] in a line: blood-stage malaria parasite viability loss – strain 3D7, DAPI fluorescence, 100 nL, primary screen (AID 1184).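 Further: parasites grown inside human red blood cells in medium with human serum.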 The settings on record: P. falciparum 3D7 growth, 3 d, higher = more signal.
Experiment [14] addresses Homeobox protein Hox-A13 (Mus musculus) (UniProt Q62424). Briefly: disruptors of Hoxa13 oligonucleotide interaction – biochemical, fluorescence polarization, labeled oligonucleotide, primary screen (AID 1185). The settings on record: Hoxa13:DNA binding, 15 min; higher = more signal, called active from +8 up or from −8 down unless noted.
A short description of experiment [15]: blockers of DNA damage checkpoint Chk1 activation – imaging, HeLa, hydroxyurea, phospho-Chk1 antibody, percent positive cells, primary screen (AID 1186). The following applies: hydroxyurea-induced phospho-Chk1 immunofluorescence imaging, higher = more signal.
Experiment [16] is described as follows: blockers of DNA damage checkpoint Chk1 activation – imaging, HeLa, hydroxyurea, phospho-Chk1 nuclear intensity, primary screen (AID 1187). The following applies: hydroxyurea-induced phospho-Chk1 immunofluorescence imaging, higher = more signal.
Experiment [17] deals with Adenosylmethionine-8-amino-7-oxononanoate aminotransferase (Mycobacterium tuberculosis (strain ATCC 25618 / H37Rv)) (UniProt P9WQ81). Briefly: inhibition of purified M. tuberculosis BioA – biochemical, plate reader, cherry-pick samples, dose response (AID 651683). The settings on record: purified M. tuberculosis BioA enzyme; series mostly up to 10 µM.
Adenosylmethionine-8-amino-7-oxononanoate aminotransferase (Mycobacterium tuberculosis (strain ATCC 25618 / H37Rv)), sequence (P9WQ81 whole entry, looked up): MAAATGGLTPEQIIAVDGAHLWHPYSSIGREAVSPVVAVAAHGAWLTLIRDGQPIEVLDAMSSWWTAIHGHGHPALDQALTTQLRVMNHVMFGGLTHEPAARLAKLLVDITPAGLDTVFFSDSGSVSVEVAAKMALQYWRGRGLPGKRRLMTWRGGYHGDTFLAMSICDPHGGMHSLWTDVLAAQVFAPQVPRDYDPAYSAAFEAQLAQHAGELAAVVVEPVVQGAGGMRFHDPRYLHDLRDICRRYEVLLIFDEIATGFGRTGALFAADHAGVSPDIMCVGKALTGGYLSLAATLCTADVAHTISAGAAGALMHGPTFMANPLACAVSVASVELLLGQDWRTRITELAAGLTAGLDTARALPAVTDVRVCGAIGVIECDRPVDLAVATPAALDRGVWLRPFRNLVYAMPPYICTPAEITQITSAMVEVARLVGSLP
Experiment [18] is described as follows: C. neoformans lysis by adenylate kinase leakage – AK release luminescence, cherry-picks, dose response (AID 687000;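 active means fitted dose curve reaches 40% lysis signal rise at or below the highest valid concentration tested for that sample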;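 further: luminescent detection of adenylate kinase leaking from lysed yeast; 0% = median neutral control signal and 100% = double that signal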). The following applies: 4 h; series mostly up to 15 µM.
A short description of experiment [19]: viability loss in HepG2 hepatoma cells – cell-based, cherry-picks, set 2, cytotoxicity control, dose response (AID 687002;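 active means a dose-response fit showing signal loss, with half-maximal concentration no higher than twice the top tested dose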). The following applies: ATP luminescence (CellTiter-Glo), 48 h; series mostly up to 26 µM.
The nature of experiment [20]: fungal growth arrest, C. neoformans – Alamar Blue, cherry-picks, dose response (AID 686998;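 active means falling signal with fitted half-maximal potency no higher than twice the top valid tested dose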). The following applies: Cryptococcus neoformans growth, 24 h; series mostly up to 35 µM.

The results in this text go back to PubChem BioAssay.

Structures are written as SMILES. For some assays here: Results with a measured potency or affinity are listed apart. Records with an inconclusive call do not appear. Active and inactive are the calls of the source. Unless noted, how the calls were made is not given here.

E3 ubiquitin-protein ligase XIAP (Homo sapiens), sequence (P98170 whole entry, looked up, the tested form may be a part): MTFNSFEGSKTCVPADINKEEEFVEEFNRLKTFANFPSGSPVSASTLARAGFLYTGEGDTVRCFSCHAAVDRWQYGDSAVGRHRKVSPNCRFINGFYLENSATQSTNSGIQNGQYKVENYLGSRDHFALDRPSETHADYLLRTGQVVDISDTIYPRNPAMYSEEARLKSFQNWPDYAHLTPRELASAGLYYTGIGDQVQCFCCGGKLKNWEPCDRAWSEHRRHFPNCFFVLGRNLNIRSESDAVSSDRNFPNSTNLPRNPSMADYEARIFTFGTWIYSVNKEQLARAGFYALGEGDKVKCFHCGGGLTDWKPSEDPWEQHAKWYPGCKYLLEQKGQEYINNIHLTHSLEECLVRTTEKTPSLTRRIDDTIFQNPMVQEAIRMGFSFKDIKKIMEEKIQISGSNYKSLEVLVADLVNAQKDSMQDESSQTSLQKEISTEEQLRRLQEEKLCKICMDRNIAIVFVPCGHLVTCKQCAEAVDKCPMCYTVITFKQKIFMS
Dihydroorotate dehydrogenase (quinone), mitochondrial (Plasmodium falciparum (isolate 3D7)), sequence (Q08210 whole entry, looked up): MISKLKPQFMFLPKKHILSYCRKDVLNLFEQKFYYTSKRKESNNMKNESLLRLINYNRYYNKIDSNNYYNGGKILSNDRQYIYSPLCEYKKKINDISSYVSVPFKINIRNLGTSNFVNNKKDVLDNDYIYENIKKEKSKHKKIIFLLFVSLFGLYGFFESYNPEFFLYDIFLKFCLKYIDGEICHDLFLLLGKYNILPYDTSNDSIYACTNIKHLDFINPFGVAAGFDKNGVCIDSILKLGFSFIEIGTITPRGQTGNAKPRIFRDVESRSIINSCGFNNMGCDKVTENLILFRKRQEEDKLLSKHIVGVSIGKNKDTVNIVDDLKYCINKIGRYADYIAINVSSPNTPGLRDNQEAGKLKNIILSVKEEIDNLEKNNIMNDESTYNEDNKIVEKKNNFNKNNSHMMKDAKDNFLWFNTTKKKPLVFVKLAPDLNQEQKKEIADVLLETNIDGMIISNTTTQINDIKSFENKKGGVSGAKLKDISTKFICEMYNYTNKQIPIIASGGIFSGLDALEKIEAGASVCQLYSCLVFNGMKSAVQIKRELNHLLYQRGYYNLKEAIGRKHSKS
Homeobox protein Hox-A13 (Mus musculus), sequence (Q62424 whole entry, looked up): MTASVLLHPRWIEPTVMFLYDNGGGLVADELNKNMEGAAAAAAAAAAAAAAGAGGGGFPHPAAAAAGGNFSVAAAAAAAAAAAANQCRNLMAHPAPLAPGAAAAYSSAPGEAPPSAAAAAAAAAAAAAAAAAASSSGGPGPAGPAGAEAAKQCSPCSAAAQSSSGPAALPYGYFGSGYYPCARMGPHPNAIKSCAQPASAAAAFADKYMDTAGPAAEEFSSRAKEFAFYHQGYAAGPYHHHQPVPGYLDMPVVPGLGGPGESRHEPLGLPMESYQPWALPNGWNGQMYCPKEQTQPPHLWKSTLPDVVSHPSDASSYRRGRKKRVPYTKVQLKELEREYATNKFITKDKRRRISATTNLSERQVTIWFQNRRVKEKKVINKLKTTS

On to `COC(=O)[C@H]1C(=O)c2ccccc2O[C@@](C(=O)OC)(c2ccccc2)[C@@H]1c1ccccc1`, for which the z-score in experiment [1] is -0.515; in experiment [2], -0.54 (inactive); in [3], -0.0272 (inactive); in experiment [5], -0.233 (inactive); in experiment [6], 0.174 (inactive); in experiment [7], 0.27 (inactive). Also, the z-score in [8] was 0.419 (inactive); in experiment [9], 0.223; in experiment [13], -1.6; in [14] it was -0.6 (inactive). Besides, the composite z-score in experiment [4] was 0.0983 (inactive); in experiment [10] it was 0.182; in experiment [11], 0.107 (inactive); in experiment [12] it was 0.191.

As for `CCCc1cc2c(n1CCO)C(C)C1CN(C(=O)c3ccccc3)C(C)(C(=O)OC)C21` (stereo not drawn), the z-score in [1] is -1.6; in experiment [2] it was 0.262 (inactive); in experiment [3], -1.68 (inactive); in experiment [5] it was -0.0703 (inactive); in experiment [6] it was 0.168 (inactive); in experiment [7], -0.681 (inactive). The z-score in experiment [8] is -0.127 (inactive); in [9], -1.85; in experiment [13] it was 0.119; in experiment [14] it was -4.02 (inactive); in experiment [15] it was 1.28 (inactive); in experiment [16] it was 1.1 (inactive). The composite z-score in experiment [4] is -0.349 (inactive); in experiment [10], 0.612; in experiment [11], 0.26 (inactive); in experiment [12], 0.719.

`C[C@H]1O[C@H]2C3=C(C(=O)[C@@H]4O[C@@H]4[C@@H]3O)[C@@H]1[C@@H]1[C@@H](C)OC=C3[C@@H](O)[C@H]4O[C@H]4C(=O)[C@]312`: the z-score in experiment [1] was -0.85; in experiment [2], -0.92 (inactive); in experiment [3] it was -1.92 (inactive); in [5], 0.629 (inactive); in experiment [6], -0.839 (inactive); in experiment [7], 0.215 (inactive). For the same compound, the z-score in experiment [8] is -0.115 (inactive); in [9] it was -0.416; in experiment [13] it was -1.58; in experiment [14], -0.276 (inactive). Further, the composite z-score in experiment [4] was -1.59 (inactive); in experiment [10], -0.136; in experiment [11], -0.7 (inactive); in experiment [12], 0.938.

Regarding `COC(=O)[C@H]1[C@@H](O)[C@@]2(O)c3c(OC)cc(OC)cc3O[C@@]2(c2ccc(OC)cc2)[C@@H]1c1ccccc1`, the z-score in experiment [1] was -2.12; in experiment [2] it was -0.795 (inactive); in [3] it was -3.65 (inactive); in experiment [5], 0.511 (inactive); in experiment [6] it was 0.452 (inactive); in [7] it was 0.945 (inactive). Also, the z-score in experiment [8] is 0.669 (inactive); in [9], -4.1; in experiment [13], -1.26; in experiment [14] it was -0.0317 (inactive). Also, the composite z-score in experiment [4] was -0.447 (inactive); in experiment [10], -0.245; in experiment [11], -0.119 (inactive); in experiment [12], 0.914.

For the compound `CCc1cc2c(nc1CC)CCN(CCC(C)=NOC)C2`, the z-score in experiment [1] was -0.64; in experiment [2], -0.37 (inactive); in experiment [3], 0.0324 (inactive); in [5] it was 0.0738 (inactive); in experiment [6], 0.246 (inactive); in experiment [7], -0.983 (inactive). Further, the z-score is -2.63 (inactive) in [8], 0.0393 in experiment [9], -1.21 in experiment [13] and -3.29 (inactive) in experiment [14]. Moreover, the composite z-score in experiment [4] was 0.273 (inactive); in experiment [10] it was -0.0773; in [11] it was 0.341 (inactive); in experiment [12] it was -0.0832.

For the compound `COc1cc2c(cc1O)C=[N+](C)CC2`, the z-score in [1] was -0.365; in experiment [2] it was 0.248 (inactive); in experiment [3], -0.765 (inactive); in experiment [5], 0.158 (inactive); in experiment [6], -0.756 (inactive); in [7], 0.313 (inactive). Besides, the z-score was 1.42 (inactive) in experiment [8]; -0.383 in experiment [9]; -0.0765 in experiment [13]; -2.14 (inactive) in experiment [14]; -0.663 (inactive) in [15]; -0.875 (inactive) in experiment [16]. Besides, the composite z-score in experiment [4] is -1.7 (inactive); in experiment [10], 0.0613; in experiment [11] it was -1.21 (inactive); in experiment [12], -0.417.

Turning to `CCOC(=O)[C@H]1CC=C2C(=O)Oc3ccc(Br)cc3[C@@H]21`, the z-score in experiment [1] was 0.328; in [2], -17 (active); in experiment [3], -0.595 (inactive); in [5] it was 0.477 (inactive); in experiment [6], -14 (active); in experiment [7] it was -0.936 (inactive). Moreover, the z-score is -0.568 (inactive) in experiment [8]; -0.0544 in experiment [9]; -0.5 in [13]; -6.05 (inactive) in [14]; 0.439 (inactive) in [15]; 0.286 (inactive) in [16]. Besides, the composite z-score was -0.89 (inactive) in experiment [4], 0.355 in experiment [10], 0.874 (inactive) in [11] and 0.694 in experiment [12].

Take `COC(=O)[C@@]1(Cc2ccccc2)[C@H]2c3cc(C(=O)N(C)C)n(C)c3C[C@H]2CN1C(=O)c1ccccc1`: the z-score in experiment [1] was -0.0935; in experiment [2], 0.658 (inactive); in experiment [3], -0.923 (inactive); in [5], -0.222 (inactive); in [6], 0.299 (inactive); in experiment [7], 0.0242 (inactive). Besides, the z-score is 0.0618 (inactive) in [8]; -0.0721 in experiment [9]; -0.731 in experiment [13]; -6.38 (inactive) in [14]; -0.344 (inactive) in [15]; -0.428 (inactive) in experiment [16]. The composite z-score is -0.105 (inactive) in experiment [4], 0.071 in experiment [10], 0.0028 (inactive) in [11] and -0.0822 in experiment [12].

On to `O=C(O)CSc1ncnc2scc(-c3ccc(Br)cc3)c12`, for which the call in [17] was inactive.

Regarding `O=c1[nH]c(CN2CC=C(c3ccccc3)CC2)nc2cc(C(F)(F)F)ccc12`, the outcome in [18] and in experiment [19] was inactive.

Consider `Cc1c(OC(C)C(=O)NCC2CCC(C(=O)O)CC2)ccc2c1oc(=O)c1ccccc12` (stereo not drawn), for which the result in experiment [17] was inactive.

Consider `N#Cc1ccc(-c2ccc3c(c2)[C@@H]2[C@@H](CCN2C(=O)c2ccc(F)cc2)[C@@H](CO)N3)cc1`, for which the outcome in experiment [17] was inactive.

As for `C[C@H]1CN([C@@H](C)CO)C(=O)CCCn2nncc2CO[C@H]1CN(C)C(=O)Oc1cccc2ccccc12`, the compound was called inactive in experiment [20], in experiment [18] and in experiment [19].
